# IMPase inh – qHTS Assay for Identifying the Cell-Membrane Permeable IMPase Inhibitors. Inositol monophosphatase 1 (Rattus norvegicus), P97697. CHO-M1 cells, IP1 accumulation, HTRF TR-FRET ratio. inhibition (IP1 accumulation), % at 46.1 µM. 120,000 tested, under 10 active. AID 901, 2007; active = well fitted curve in the direction sought with a large enough effect in the signal ratio, not every such curve was filed as active; inconclusive = small, poorly fitted or top-dose-only effect, or a change in a side signal; inactive = no such curve, though single readings can be large or run the other way; the % refers to the signal ratio;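 also: cells stimulated with carbachol in lithium chloride buffer; higher means more IMPase inhibition seen as more IP1 and lower FRET ratio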
# Target sequence (P97697 whole entry, looked up): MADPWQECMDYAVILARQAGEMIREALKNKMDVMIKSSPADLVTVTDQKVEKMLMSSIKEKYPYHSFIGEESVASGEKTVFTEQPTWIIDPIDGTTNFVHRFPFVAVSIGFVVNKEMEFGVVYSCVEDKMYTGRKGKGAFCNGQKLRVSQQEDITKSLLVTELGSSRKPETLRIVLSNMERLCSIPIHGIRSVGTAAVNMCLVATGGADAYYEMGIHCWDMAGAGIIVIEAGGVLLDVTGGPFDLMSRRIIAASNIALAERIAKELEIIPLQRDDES
#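 In this qHTS, compounds (final up to 46 uM) act on CHO-M1 cells that are then activated through the M1 receptor with carbachol, in pH 7.4 buffer containing 50 mM LiCl, for 30 min. IP1 accumulation is quantified by the IP-One immunoassay.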
# ALDH1A1 block – qHTS Assay for Inhibitors of Aldehyde Dehydrogenase 1 (ALDH1A1). Aldehyde dehydrogenase 1A1 (Homo sapiens), P00352. Purified ALDH1A1, NADH fluorescence, propionaldehyde substrate. Potency, µM (series often up to 75.3 µM), most hits filed as inhibitors. 7.3% of 220,000 active. AID 1030, 2008
# IMPase Li cell – qHTS Assay for Identifying the Cell-Membrane Permeable IMPase Inhibitors: Potentiation with Lithium. CHO-M1 cells, IP1 TR-FRET (IP-One), carbachol + lithium. Potency, µM (top dose mostly 59.4 µM), hits mostly inhibitors. 0.35% of 210,000 active. AID 1457, 2008; active = well fitted curve in the direction sought with a large enough effect; inconclusive = small, poorly fitted or top-dose-only effect, or another doubt; inactive = no such curve, though single readings can be large; an effect the other way counts as inactive or inconclusive;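 also: IP1 builds up when IMPase is blocked and the TR-FRET signal falls; nearly all actives have a fitted effect of over 50% in size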
#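 CHO-M1, 2000 cells/well, 16–30 h culture; cpd + low Li+, 30 min 37C; lysis with d2-IP1/Eu-anti-IP1 Ab, 10 min RT; TR-FRET 665/620 ratio and 620 channel; AC50 via Hill.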
# PNC inhibitor – High Content Assay for Compounds that inhibit the Assembly of the Perinucleolar Compartment | 3.1% of 140,000 active | activity change (PNC), negative = inhibition, % at 10 µM | PC3M PTB-GFP, PNC prevalence imaging, 16 h; active compounds read low;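 active = readout at or below -70, meaning at least 70% loss of cells showing the perinucleolar compartment, a nuclear body marking cancer cells; inconclusive = readout between -30 and a set limit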
#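 Compounds are pinned in duplicate onto adhered PC3M cells stably expressing GFP-tagged PTB and incubated 16 h at 37 C. Cells are then fixed, nuclei stained with Hoechst, and PNC-positive cells counted.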
# 12-hLO inh – qHTS Assay for Inhibitors of 12-hLO (12-human lipoxygenase) | 0.12% of 150,000 active | Polyunsaturated fatty acid lipoxygenase ALOX12 (Homo sapiens), P18054 | purified 12-hLO, xylenol orange hydroperoxide absorbance | Potency, µM (highest dose often 57.1 µM), actives largely listed as inhibitors; active = well fitted curve in the direction sought with a large enough effect; inconclusive = small, poorly fitted or top-dose-only effect, or another doubt; inactive = no such curve, though single readings can be large; an effect the other way counts as inactive or inconclusive; also: nearly all actives have a fitted effect of over 55% in size
#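 Lipoxygenase turnover measured by absorbance at 573 and 405 nm after Fe-XO development. Human 12hLO 150 nM, arachidonate 40 uM, pH 7.0 Hepes buffer with detergent; 15 min compound preincubation, 30 min reaction.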
# HPGD inh – qHTS Assay for Inhibitors of HPGD (15-Hydroxyprostaglandin Dehydrogenase); 15-hydroxyprostaglandin dehydrogenase [NAD(+)] (Homo sapiens), P15428; purified HPGD, NADH fluorescence kinetic, PGE2 substrate; Potency, µM, most hits filed as inhibitors; 4.3% of 150,000 active; AID 894, 2007
# Target sequence (P15428 whole entry, looked up): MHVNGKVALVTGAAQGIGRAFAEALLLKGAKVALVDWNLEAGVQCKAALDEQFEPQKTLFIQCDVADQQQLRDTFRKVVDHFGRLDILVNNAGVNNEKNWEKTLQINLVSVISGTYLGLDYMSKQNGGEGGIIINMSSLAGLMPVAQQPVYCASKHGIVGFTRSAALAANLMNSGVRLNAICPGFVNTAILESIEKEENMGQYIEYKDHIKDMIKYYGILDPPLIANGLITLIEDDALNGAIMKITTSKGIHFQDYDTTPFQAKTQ
#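 20 nM HPGD preincubated 15 min at room temperature with compound in 50 mM Tris-HCl pH 8, 0.01% Tween 20. Started with 1 mM NAD+ and 30 uM prostaglandin E2; NADH fluorescence (360/450 nm) read 5 times over 30-s intervals, last minus first.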
# Numbers stand for hits; i = inactive; ? = inconclusive; nt = no result shown; [ ] = another dose, or the depositor's remark. This is a sample that favours compounds with a hit; in the whole collection about 11% have one here. Unless noted, calls follow the shape of the dose curve; as a rule, active = well fitted inhibition curve with a large enough effect (not every such curve was filed as active); inconclusive = small, poorly fitted or top-dose-only effect, or another doubt; inactive = no such curve, though single readings can be large or run the other way.
SMILES,IMPase inh,ALDH1A1 block,IMPase Li cell,PNC inhibitor,12-hLO inh,HPGD inh
COc1ccc(NS(=O)(=O)c2ccc(S(=O)(=O)N3CCCC3)cc2)cc1Cl,i,13µM,i,i,i,i
CCCSc1nc(C)cc(=O)[nH]1,i,i,i,i,i,i
CC(=O)c1cccc(NC(=O)CCS(=O)(=O)c2cccc3nsnc23)c1,i,22µM,i,?,i,28µM
COc1ccc(/C=N/N=C2/CC(C)(C)Cc3n[nH]c(=O)cc32)cc1,nt,28µM,i,nt,nt,nt
COc1ccc2nc(-c3ccc(N)cc3)[nH]c2c1,i,6.31µM,i,i,i,?
CCCCCCC/C=C/C1=CC2(C)CC1(C)C(CCCCCCC)CC2=O (configuration not stated),nt,i[13.5 µM],nt,nt,nt,nt
CCCNC(=O)CSc1nc(-c2cccs2)cc(C(F)(F)F)n1,i,i,i,i,i,?
O=C(CSc1nc2ccccc2n1Cc1ccccc1)N/N=C/c1ccco1,i,i,i,?,i,i
C=CC[C@@H]1C=C[C@H](ON=C(C)C)[C@H](CO)O1,nt,i[13.5 µM],nt,nt,nt,nt
COc1ccc(C2Oc3cc(OC)cc(OC)c3CC2O)cc1 (configuration not stated),nt,i,i,nt,i,i
COc1ccc(C2CC(c3ccccc3)=NN2C(=S)Nc2ccccc2)cc1 (configuration not stated),nt,i,i,nt,nt,nt
Nc1nc(-c2ccccc2)c(-c2ccccc2)s1,i,?,i,i,i,i
CCc1[nH]nc2c1C1(C(=O)N(Cc3ccccc3)c3ccccc31)C(C#N)=C(N)O2 (configuration not stated),i,7.9µM,i,i,i,i
O=C(NC(=S)Nc1cc(Cl)ccc1O)c1cccc(Br)c1,nt,9.5µM,nt,nt,nt,nt
O=c1[nH]c(-c2ccccc2)cs1,nt,i,i,?,i,i
CC(C)N1CCC(=NNc2ccc(S(=O)(=O)N3CCOCC3)cc2[N+](=O)[O-])CC1,nt,28µM,i,i,i,i
NC(=S)NNC(N)=S,nt,?,i,nt,i,?
CCOC(=O)C1=C(C)NC(=O)NC1c1ccc(-c2ccc(Cl)cc2)o1 (configuration not stated),nt,i,i,nt,nt,nt
CCOc1ccc(S(=O)(=O)Nc2ccc(C(=O)N/N=C(\C)c3ccc(-n4ccnc4)cc3)cc2)cc1,i,16µM,i,i,i,i
C[N+](C)(C)CC(=O)N/N=C\c1c(O)ccc2ccccc12,nt,i[13.5 µM],i,nt,i[11.4 µM],i
COc1ccc2cnn(Cc3ccccc3)c(=O)c2c1OC,i,3.5µM,nt,i,i,nt
O=C(Nc1ccc(S(=O)(=O)N2CCOCC2)cc1)C1COc2ccccc2O1 (configuration not stated),i,i,i,?,i,i
CCCSc1nc2c(cnn2-c2ccc(C)c(C)c2)c(=O)[nH]1,i,i,i,-95.3,i,i
O=C(O)c1ccc([N+](=O)[O-])c(P(=O)(O)O)c1,nt,i[13.5 µM],i,nt,i[11.4 µM],i
CCN(CC)c1ccc(/C=C/c2cc(-c3ccccc3)c3ccccc3n2)cc1,nt,11µM,nt,nt,nt,nt
CCC(=O)O[C@H](CC(=O)O)C[N+](C)(C)C,i,i,i,nt,i,i
CN(C)c1ccc(NS(=O)(=O)c2ccc(-c3csnn3)cc2)cc1,nt,8.9µM,nt,nt,nt,nt
CCOC(=O)/C=C(\C)N1N=C(c2ccccc2)CC1c1ccccc1 (configuration not stated),nt,1µM,i,nt,nt,nt

# Bioassay records: PubChem BioAssay, National Center for Advancing Translational Sciences (NCATS)
